Screening data (PubChem BioAssay)
In the library only some 3% were active in any assay of this set; here they are far more common.
IP6K1 inhibitor = blocks human inositol hexakisphosphate kinase 1. 140,000 tested, 0.81% active. activity change, % (series mostly up to about 58 µM). IP6K1 kinase, ADP-Glo luminescence, 2 h; stronger effect = lower value. Q92551; in the data active means activity change below about -25%; further: on the % scale 0 is the no-effect control and ±100 the full control effect
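ADP-Glo luminescence measures ADP made by human IP6K1 during a 2 h RT reaction with ATP/IP6 (mix at 1.3 mM/130 uM); top library doses 57.5 and 19.1 uM final.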
KDM5B inh = inhibitors of human KDM5B histone demethylase. Q9UGL1. KDM5B demethylase, FDH-coupled NADH fluorescence (FDH is formaldehyde dehydrogenase). Potency, µM (highest dose often 57.7 µM), actives largely listed as inhibitors. 220,000 tested, 2.6% active. AID 1347165; further: potency means the concentration at half of the fitted maximal effect; 0% is about no effect; nearly all actives have a fitted effect of over 70% in size
Target sequence (Q9UGL1 whole entry, looked up): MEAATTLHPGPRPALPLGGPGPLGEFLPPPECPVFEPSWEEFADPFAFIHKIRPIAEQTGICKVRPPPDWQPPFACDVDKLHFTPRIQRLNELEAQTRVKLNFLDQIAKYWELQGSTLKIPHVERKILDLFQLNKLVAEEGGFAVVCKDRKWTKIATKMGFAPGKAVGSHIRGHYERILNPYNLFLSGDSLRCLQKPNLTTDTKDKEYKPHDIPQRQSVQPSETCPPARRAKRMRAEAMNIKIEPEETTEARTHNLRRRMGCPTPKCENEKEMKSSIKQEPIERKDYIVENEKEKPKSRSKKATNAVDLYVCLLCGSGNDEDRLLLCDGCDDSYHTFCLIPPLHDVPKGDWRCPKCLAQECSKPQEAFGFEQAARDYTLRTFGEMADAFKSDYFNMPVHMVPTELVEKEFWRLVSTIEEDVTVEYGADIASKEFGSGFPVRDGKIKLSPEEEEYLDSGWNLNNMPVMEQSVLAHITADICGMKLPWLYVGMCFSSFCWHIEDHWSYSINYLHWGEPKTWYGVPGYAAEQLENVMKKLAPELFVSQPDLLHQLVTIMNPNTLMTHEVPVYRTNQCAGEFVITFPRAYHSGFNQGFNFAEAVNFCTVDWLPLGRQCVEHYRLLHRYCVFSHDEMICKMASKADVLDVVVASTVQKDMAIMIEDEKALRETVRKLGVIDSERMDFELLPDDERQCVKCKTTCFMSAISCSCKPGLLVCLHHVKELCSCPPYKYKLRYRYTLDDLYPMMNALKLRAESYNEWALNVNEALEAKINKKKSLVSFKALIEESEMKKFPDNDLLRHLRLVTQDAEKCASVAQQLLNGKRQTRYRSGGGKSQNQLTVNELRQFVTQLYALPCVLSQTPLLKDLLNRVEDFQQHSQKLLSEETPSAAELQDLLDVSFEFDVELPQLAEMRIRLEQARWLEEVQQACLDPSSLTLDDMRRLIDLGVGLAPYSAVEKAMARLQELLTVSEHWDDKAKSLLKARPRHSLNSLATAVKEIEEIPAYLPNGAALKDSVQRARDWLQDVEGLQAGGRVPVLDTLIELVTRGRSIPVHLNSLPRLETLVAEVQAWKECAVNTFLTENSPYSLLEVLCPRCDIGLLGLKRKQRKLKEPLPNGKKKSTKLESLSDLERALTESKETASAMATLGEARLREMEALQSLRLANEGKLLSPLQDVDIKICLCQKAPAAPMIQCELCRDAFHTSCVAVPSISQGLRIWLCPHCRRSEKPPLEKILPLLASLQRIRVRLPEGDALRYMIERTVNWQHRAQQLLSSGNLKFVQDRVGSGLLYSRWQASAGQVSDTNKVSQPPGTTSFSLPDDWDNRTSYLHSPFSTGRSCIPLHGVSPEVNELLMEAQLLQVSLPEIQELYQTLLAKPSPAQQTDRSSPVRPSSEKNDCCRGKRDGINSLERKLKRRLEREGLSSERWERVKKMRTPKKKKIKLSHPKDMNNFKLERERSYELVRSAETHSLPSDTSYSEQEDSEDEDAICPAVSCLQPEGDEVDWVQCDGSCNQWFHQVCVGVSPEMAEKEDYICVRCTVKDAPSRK
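KDM5BΔAP (200 nM final) in 50 mM HEPES pH 7.5, 0.01% Tween-20 was preincubated 10 min at RT with compound over a concentration range. Substrate mix (H3K4me3 12.5 µM, α-KG 25 µM, Fe²⁺, ascorbate, NAD⁺, FDH) was added, and NADH fluorescence change over 30 min gave dose-response curves.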
SNCA expr inh = reduces expression of the alpha-synuclein gene; Potency, µM (series often up to 57.2 µM), inactives show at the top dose activity change, negative = inhibition, usual class: inhibitors; 140,000 tested, 0.17% active; HEK-293 SNCA-luciferase knock-in, luminescence, 24 h;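 further: potency means the concentration at half of the fitted maximal effect; plate controls were DMSO cells for no effect and cell-free wells for full effect; nearly all actives have a fitted effect of over 45% in size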
HEK293 viab = cell viability loss counter-screen | HEK-293-SNCA-luc viability, GF-AFC fluorescence, 24 h | AID 1671193 | Potency, µM (top dose mostly 57.1 µM), for inactives: at the top dose activity change, negative = cytotoxicity, hits mostly cytotoxic | 150,000 tested, 0.12% active;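 further: potency means the concentration at half of the fitted maximal effect; 0% = DMSO-treated cells and -100% = medium-only wells without cells; nearly all actives have a fitted effect of over 30% in size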
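Cytotoxicity counterscreen: after 24 h compound treatment of genome-edited SNCA-luciferase HEK-293 cells, live-cell protease substrate GF-AFC read by fluorescence after 30 min; activity scaled between DMSO (0%) and medium-only (-100%), curves Hill-fitted.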
Active calls of the source: *; i = inactive; ? = inconclusive; · = no result given; ! = a repeat was not active; [ ] = remark or other dose. Unless noted, the call rests on the fitted dose curve; in most records, active means well fitted curve in the direction sought with a large enough effect; inconclusive means small, poorly fitted or top-dose-only effect, or another doubt; inactive means no such curve, though single readings can be large; an effect the other way counts as inactive or inconclusive.

SMILES | IP6K1 inhibitor | KDM5B inh | SNCA expr inh | HEK293 viab
Cc1nn(-c2ccccc2)c2c1C(C1CC1)N(C1CCN(C(=O)NC3CCCC3)C1)C2=O (stereo unspecified) | -4 | · | · | ·
Cc1cccc(-c2nc3cc(NC(=O)c4ccccc4F)ccc3o2)c1 | · | i | · | ·
O=C(Cc1cccc(Cl)c1)N1CCN(c2nccc(Nc3ccccc3F)n2)CC1 | -5 | · | 116% | 7%[12.5 µM]
O=C(c1ccoc1)N1CCCN(c2nnc3ccc(Cl)cn23)CC1 | 10 | ? | 47% | 6%
CCCN1CCN(C(=O)Cn2c(C)ccc(NC(=O)Nc3ccccc3)c2=O)CC1 | 2 | 25µM* | 13% | 7%
CCn1ncc(NC(=O)Cn2ncc3cc(-c4ccc(F)cc4F)ccc32)n1 | 3 | ? | -2% | -16%
CN1C(=O)c2ccc(NC(=O)Cn3nc4c(cc3=O)CCCC4)cc2C1=O | 21 | 28µM* | -16% | 8%
CC(C)NC(=O)c1nc2cccnc2n(C2CCCC2)c1=O | 11 | · | -6%[87.6 µM] | -3%[87.6 µM]
CN(C)c1ncc2c(n1)C(C)(C(=O)NCC1CC1)CCC2 (stereo unspecified) | 29 | 32µM* | -25%[87.6 µM] | 2%[87.6 µM]
CC(C)(C)c1nc(C(=O)N2CCN(c3ncccn3)CC2)n2ccncc12 | -18 | 79µM* | 1% | 2%
COc1ccc(CCc2nc3nccc(-c4cccc(OC)c4)n3n2)cc1 | 1 | 18µM* | -24% | 2%
O=C(Nc1nn(Cc2ccccc2)c2cccc(N3CCOCC3)c12)C1CCC1 | -4 | 25µM* | -23% | 0%
COc1ccc(CCNC(=O)C2CCCN(Cc3cccc(-c4cccc(C)c4)c3)C2)cc1 (stereo unspecified) | -12 | · | -26% | -5%
c1coc(-c2nc3ccncc3[nH]2)c1 | 23 | 32µM*! | 16%[87.6 µM] | -8%[87.6 µM]
CC(=O)N1CCCC(CNc2nccc(-c3c(C)nn(C)c3C)n2)C1 (stereo unspecified) | -9 | 28µM* | 8% | 4%
CCn1c(CO)nnc1C1CC(NC(=O)c2nc(-c3ccccc3)[nH]c2C)C1 (stereo unspecified) | 23 | i | -1% | 3%
Cc1nnc(-c2cc(-c3cccc(F)c3)ccn2)n1Cc1ccccc1 | -1 | i | 25%[87.6 µM] | -16%[87.6 µM]
CCc1noc(-c2ccn3c(CNC(=O)c4ccc(OC)cc4)nnc3c2)n1 | 4 | 14µM* | ? | -10%
CC(=O)N1CCc2c(c3ccccc3n2C)C1 | 3 | 25µM* | 1% | 3%
COc1ccc(C(=O)N2CC(N3C(=O)c4c(c(C)nn4-c4ccccc4)C3C3CC3)C2)cc1 (stereo unspecified) | 6 | · | · | ·
Cc1ccc(-c2nc3cnccn3c2NCCC(=O)N(C)C)cc1 | 17 | 28µM* | 4% | ?
CC1(C(=O)NCc2ccncc2)CN(Cc2ccccc2)Cc2ccc(N3CCOCC3)nc21 (stereo unspecified) | 16 | ? | -12% | -2%
O=C(NCc1cnccn1)c1ccc(-c2ncc3cnc(C4=CCOCC4)cn23)cc1 | -9 | 35µM* | -9%[87.6 µM] | 4%[87.6 µM]
CNC(=O)[C@@H]1CN(C(=O)c2cc3cc(OC)ccc3[nH]2)C[C@H]1CO | -3 | 22µM* | -10% | -15%
COCCNC(=O)c1cc(-c2ccc(OC)cc2)nc2onc(C3CCNC3)c12 (stereo unspecified) | 0 | 79µM* | 12% | -3%
SMILES | IP6K1 inhibitor | KDM5B inh | SNCA expr inh | HEK293 viab
COc1ccc2[nH]c(C(=O)N3C[C@@H](CO)[C@H](c4ccncc4)C3)cc2c1 | -10 | 32µM* | -21% | -8%
COc1ccc2c3c1CN(C(=O)COc1ccccc1)CC3=CC(C)(C)CO2 | 10 | · | · | ·
Cn1nc(C(=O)NCc2ccccc2)c2c1-c1ccccc1SC2 | -22 | ? | 53% | -6%
O=C(Cc1c[nH]c2ncc(-c3ccccc3Oc3ccccc3)cc12)N1CCOCC1 | -19 | ? | ? | -17%[87.6 µM]
COc1cccc(-c2cc3c(ccn3C)c(C(=O)NCCc3cnc[nH]3)n2)c1OC | -15 | 40µM* | 46%[87.6 µM] | -13%[87.6 µM]
Cc1ncc(CO)c(CN2CCC3(Cc4ccccc4CNC3=O)C2)c1O (stereo unspecified) | 0 | 79µM* | -9% | -4%
O=S(=O)(c1ccccc1)N1CCN(c2ccc3nnc(C4CC4)n3n2)CC1 | 28 | · | · | ·
CCOc1ccc(C(=O)N2CCC3(CC2)N=C(c2ccc(Cl)cc2)NO3)cc1 | 1 | 28µM* | -26% | -10%
O=C(NCCc1ccc(Cl)cc1)c1nc(-c2cccc(C(F)(F)F)c2)c2cnccn12 | 0 | 32µM* | ? | -1%
Cc1ccc(-n2nc(-c3c(C)nc4scc(CC(=O)NCc5ccco5)n4c3=O)cc2C)cc1 | -13 | ? | -9% | 3%
CCCN(CCC)Cc1ccc(C(=O)NCc2c(C)noc2C)cc1 | 10 | 28µM* | 8% | 26%
CC(C)NC(=O)C1(C)CN(Cc2ccccc2)Cc2ccc(N3CCOCC3)nc21 (stereo unspecified) | 10 | 28µM* | 1%[87.6 µM] | -23%[87.6 µM]
CCCN(C)C(=O)CCc1ccnc(N2CCOCC2)c1 | -1 | 25µM* | -2% | -10%
CC(C)c1ccc(CC(=O)N2CCCc3ncc(C(=O)Nc4cccnc4)cc32)cc1 | -22 | ? | 1µM* | ?
O=[S+]1([O-])NC2(CCN(Cc3ccc(Cl)s3)CC2)COc2ccccc21 | -9 | 71µM* | -19% | 2%
COc1ccc(-c2cc3c(=O)n(CCNC(=O)c4cccc(N(C)C)c4)ccn3n2)cc1 | -13 | 35µM* | 46% | ?
CN1CC(=O)N(c2ccccc2F)Cc2c(NCCc3ccc(Cl)cc3)ncnc21 | -4 | 25µM* | ? | -13%
O=C(c1ccccc1Cl)N1CCN(c2nc3ncccc3o2)CC1 | 6 | 20µM* | 17% | -5%
N#Cc1cccnc1-c1ccc(C(=O)N2CCC(NC(=O)Cc3cccc(Cl)c3)CC2)cc1 | -2 | · | -2% | -11%[12.5 µM]
Cc1ccc(-c2cc3c(ccn3C(C)C)c(C(=O)NCc3c(C)cc(C)[nH]c3=O)n2)cn1 | -14 | ? | -22%[87.6 µM] | -10%[87.6 µM]
O=C(NCc1ccccc1F)c1nc2cccnc2n(Cc2ccccc2)c1=O | 13 | · | -26% | -7%
CC1(CCCCc2ccccc2)COc2ccc(C(=O)NCc3cnccn3)cc2N1 (stereo unspecified) | -11 | i | -19%[87.6 µM] | 6%[87.6 µM]
COc1cc(CNc2nc(-c3c(C)noc3C)cc3cc(C)oc23)cc(OC)c1 | 10 | 32µM* | -29%[87.6 µM] | ?
N#Cc1cccc(-c2cn3c(n2)N(C(=O)c2cccs2)CCC3)c1 | 13 | 28µM* | 9% | -1%
O=c1ncn(CC2CC2)c2ccc(-c3ccc4c(c3)OCO4)nc12 | 0 | i | 106%[87.6 µM] | 3%[87.6 µM]
SMILES | IP6K1 inhibitor | KDM5B inh | SNCA expr inh | HEK293 viab
O=C(Nc1ccc(F)cc1)C1CCN(c2ccnc3ccnn23)CC1 | 7 | · | -4%[87.6 µM] | -3%[87.6 µM]
CCOc1ccc(NC(=O)CCNc2c(C)nc3cnccn23)cc1 | 26 | 20µM* | -14% | -3%
CC(=O)Oc1c(-c2ccc(NC(=O)c3ccco3)cc2)c(C2CC2)nn1-c1cccc(C)c1 | -12 | 32µM* | 29% | 3%
COc1ncccc1-c1ccnc(-c2nnc(C)n2-c2ccccc2)c1 | 5 | 32µM* | 36%[87.6 µM] | 4%[87.6 µM]
O=C(c1cnccn1)N1C[C@@H]2OCC(=O)N(CC3CCCCC3)[C@@H]2C1 | 16 | ? | -3%[87.6 µM] | -1%[87.6 µM]
O=C(NCc1cccs1)C1CCN(C(=O)c2ccc(-c3cccs3)cc2)CC1 | -17 | · | · | ·
